From the supplement of paper PMC10849652
The full data set covers some 8,800 targets. This sample favours those with a hit. About 0.5% of all pairs of compound and target were hits.

What was measured:
Assay in all cases: log2 fold change, soluble protein after heating vs DMSO (PISA); higher = thermal stabilisation; K562 lysate, 10 uM; active = over 0.2 and 3.5 SD of the protein, either way, in both replicates (recomputed)
erlotinib = compound: C#Cc1cccc(Nc2ncnc3cc(OCCOC)c(OCCOC)cc23)c1 [erlotinib]
In short: (§1)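 Quantification was by TMTpro 16plex LC-MS/MS with equalised channel sums, applied to the supernatant after 21,000xg for 90 min. Samples were crude K562 extract at 1 mg/mL protein in PBS pH 7.4 with 1 mM MgCl2, treated with 10 μM compound for 30 min, heated for 3 min across 48°C-58°C, pooled and brought to 0.5% NP-40 at 4°C. Values are log-two fold changes in thermal stability relative to solvent controls, from duplicates.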

[1] = compound: C/C(=N\NC(=O)C1=CC(=CC=C1)S(=O)(=O)N2CCOCC2)/C3=C(C=CC(=C3)Cl)O
In short: as §1

[2] = compound: C1=CC(=CC=C1C2=NC3=C(N2)C=C(C=C3)C(=O)N)OC4=CC=C(C=C4)Cl
In short: as §1

[3] = compound: C1=CC2=C(C=CC(=C2)/C=C\3/C(=O)NC(=NCC4=CC=CS4)S3)N=C1
In short: as §1

[4] = compound: C1=CC2=NC=CN=C2C=C1/C=C/3\C(=O)NC(=O)S3
In short: as §1

[5] = compound: C1=CC=C(C=C1)C2=NC(=C(N2)C3=CC=NC=C3)C4=CC(=C(C=C4)Cl)O
In short: as §1

[6] = compound: C1=CC=C2C(=C1)C3=NNC4=CC=CC(=C43)C2=O
In short: as §1

[7] = compound: C1CCN(C1)C(=O)NC2=CC=CC(=C2)NC3=NC=C(C(=N3)NCCC4=CN=CN4)Br
In short: as §1

[8] = compound: C1CN(CCC1(CC2=CC=C(C=C2)Cl)N)C3=NC=NC4=C3C=CN4
In short: as §1

IRAK-1-4 Inhibitor I = compound: C1COCCN1CCN2C3=CC=CC=C3N=C2NC(=O)C4=CC(=CC=C4)[N+](=O)[O-] [IRAK-1-4 Inhibitor I]
In short: as §1

Measured: log2 fold change

KPNA2 (UniProt P52292)
inactive: erlotinib 0.009 | [1] 0.03 | [2] -0.026 | [3] 0.005 | [4] 0.002 | [5] -0.003 | [6] -0.053 | [7] -0.017 | [8] 0.013 | IRAK-1-4 Inhibitor I -0.02

KRI1 (UniProt Q8N9T8)
inactive: erlotinib -0.017 | [1] -0.038 | [2] -0.017 | [3] -0.1 | [4] -0.012 | [5] 0.02 | [6] -0.138 | [7] 0.033 | [8] -0.04 | IRAK-1-4 Inhibitor I 0.047

LIG3 (UniProt P49916)
UniProt P49916, sequence (P49916 whole entry, looked up): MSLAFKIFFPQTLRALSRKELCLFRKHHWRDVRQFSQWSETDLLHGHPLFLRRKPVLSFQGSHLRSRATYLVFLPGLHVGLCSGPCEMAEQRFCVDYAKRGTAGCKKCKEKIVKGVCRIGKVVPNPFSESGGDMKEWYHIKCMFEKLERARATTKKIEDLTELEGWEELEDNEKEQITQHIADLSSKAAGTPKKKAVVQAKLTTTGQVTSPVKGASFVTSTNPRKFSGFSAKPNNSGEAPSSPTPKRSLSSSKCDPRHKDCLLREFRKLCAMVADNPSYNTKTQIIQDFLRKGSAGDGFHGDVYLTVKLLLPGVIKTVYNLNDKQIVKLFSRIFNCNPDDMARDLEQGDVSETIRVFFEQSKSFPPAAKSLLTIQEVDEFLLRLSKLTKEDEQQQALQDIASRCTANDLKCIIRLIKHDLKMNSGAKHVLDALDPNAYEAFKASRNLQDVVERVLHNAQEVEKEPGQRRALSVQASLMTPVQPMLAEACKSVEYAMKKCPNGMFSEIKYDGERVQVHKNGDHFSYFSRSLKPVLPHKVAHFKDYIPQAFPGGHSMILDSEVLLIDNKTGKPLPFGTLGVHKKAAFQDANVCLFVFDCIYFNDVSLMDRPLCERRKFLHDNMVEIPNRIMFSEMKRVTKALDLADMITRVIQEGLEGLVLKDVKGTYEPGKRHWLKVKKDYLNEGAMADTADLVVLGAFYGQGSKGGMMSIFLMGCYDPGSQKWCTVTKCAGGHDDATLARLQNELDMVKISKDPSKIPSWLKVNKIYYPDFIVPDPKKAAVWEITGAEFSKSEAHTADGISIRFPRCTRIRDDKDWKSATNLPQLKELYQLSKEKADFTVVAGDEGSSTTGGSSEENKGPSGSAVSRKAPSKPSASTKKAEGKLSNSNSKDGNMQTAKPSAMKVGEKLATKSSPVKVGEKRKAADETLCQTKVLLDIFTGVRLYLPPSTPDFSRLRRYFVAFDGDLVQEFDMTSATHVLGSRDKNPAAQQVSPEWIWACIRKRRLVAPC
inactive: erlotinib -0.003 | [1] 0.027 | [2] -0.04 | [3] 0.009 | [4] -0.006 | [5] 0.011 | [6] -0.013 | [7] 0 | [8] -0.036 | IRAK-1-4 Inhibitor I -0.035

LAS1L (UniProt Q9Y4W2)
inactive: erlotinib 0.053 | [1] -0.011 | [2] -0.003 | [3] -0.018 | [4] 0.022 | [5] 0.007 | [6] 0.028 | [7] -0.004 | [8] -0.027 | IRAK-1-4 Inhibitor I -0.002

KRIT1 (UniProt O00522)
inactive: erlotinib 0.071 | [1] 0.061 | [2] 0.043 | [3] -0.074 | [4] 0.177 | [5] 0.038 | [6] -0.034 | [7] -0.042 | [8] 0.043 | IRAK-1-4 Inhibitor I -0.073

LAMP1 (UniProt P11279)
UniProt P11279, sequence (P11279 whole entry, looked up): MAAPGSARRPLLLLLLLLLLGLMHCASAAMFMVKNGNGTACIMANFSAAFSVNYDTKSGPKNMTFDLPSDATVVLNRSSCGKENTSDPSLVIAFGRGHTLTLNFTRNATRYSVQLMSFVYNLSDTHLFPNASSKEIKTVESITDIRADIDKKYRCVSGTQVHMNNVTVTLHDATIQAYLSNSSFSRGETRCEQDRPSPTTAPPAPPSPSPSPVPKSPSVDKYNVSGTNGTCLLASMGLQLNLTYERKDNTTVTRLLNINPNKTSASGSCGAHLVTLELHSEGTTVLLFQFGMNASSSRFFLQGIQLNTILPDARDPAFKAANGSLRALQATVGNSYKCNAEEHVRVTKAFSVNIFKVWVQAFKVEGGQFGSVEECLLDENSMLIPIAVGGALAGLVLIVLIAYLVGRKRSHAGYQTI
inactive: erlotinib 0.024 | [1] 0.012 | [2] 0.021 | [3] -0.009 | [4] 0.012 | [5] 0.006 | [6] -0.006 | [7] -0.023 | [8] 0.038 | IRAK-1-4 Inhibitor I 0.091

MIPEP (UniProt Q99797)
inactive: erlotinib -0.048 | [1] -0.06 | [2] 0.005 | [3] 0.021 | [4] 0.019 | [5] -0.029 | [6] -0.008 | [7] 0.006 | [8] 0.005 | IRAK-1-4 Inhibitor I -0.004

MRPL15 (UniProt Q9P015)
inactive: erlotinib 0.037 | [1] -0.16 | [2] 0.051 | [3] -0.026 | [4] -0.055 | [5] -0.017 | [6] 0.004 | [7] -0.023 | [8] -0.016 | IRAK-1-4 Inhibitor I 0.034

LRPPRC (UniProt P42704)
inactive: erlotinib 0.04 | [1] 0.028 | [2] -0.02 | [3] 0.048 | [4] 0.067 | [5] -0.004 | [6] -0.017 | [7] -0.012 | [8] 0.006 | IRAK-1-4 Inhibitor I 0.006

KLHL36 (UniProt Q8N4N3)
inactive: erlotinib -0.047 | [1] -0.001 | [2] 0.06 | [3] -0.112 | [5] -0.041 | [6] 0.013 | [7] -0.009 | [8] 0.084 | IRAK-1-4 Inhibitor I 0.011
active: [4] -0.313

KNSTRN (UniProt Q9Y448)
UniProt Q9Y448, sequence (Q9Y448 whole entry, looked up): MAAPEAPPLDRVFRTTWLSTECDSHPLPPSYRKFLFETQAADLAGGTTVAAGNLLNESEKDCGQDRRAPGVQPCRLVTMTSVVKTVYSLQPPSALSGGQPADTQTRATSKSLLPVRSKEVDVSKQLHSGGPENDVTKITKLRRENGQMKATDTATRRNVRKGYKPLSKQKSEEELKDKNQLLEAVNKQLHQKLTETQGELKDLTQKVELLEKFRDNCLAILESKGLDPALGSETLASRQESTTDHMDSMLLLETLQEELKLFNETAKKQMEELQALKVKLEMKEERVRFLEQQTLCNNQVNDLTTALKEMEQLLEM
inactive: erlotinib -0.007 | [1] -0.003 | [2] -0.018 | [3] 0.006 | [4] -0.018 | [5] 0.015 | [6] 0.012 | [7] 0.036 | [8] -0.061 | IRAK-1-4 Inhibitor I -0.039

KNOP1 (UniProt Q1ED39)
inactive: erlotinib -0.018 | [1] -0.011 | [2] -0.006 | [3] -0.176 | [4] 0.019 | [5] 0.008 | [6] 0.109 | [7] -0.128 | [8] 0.118 | IRAK-1-4 Inhibitor I 0.123

MED16 (UniProt Q9Y2X0)
inactive: erlotinib 0.018 | [1] -0.033 | [2] 0.001 | [3] 0.019 | [4] -0.011 | [5] 0.008 | [6] -0.071 | [7] 0.01 | [8] -0.045 | IRAK-1-4 Inhibitor I -0.001

LIG4 (UniProt P49917)
UniProt P49917, sequence (P49917 whole entry, looked up): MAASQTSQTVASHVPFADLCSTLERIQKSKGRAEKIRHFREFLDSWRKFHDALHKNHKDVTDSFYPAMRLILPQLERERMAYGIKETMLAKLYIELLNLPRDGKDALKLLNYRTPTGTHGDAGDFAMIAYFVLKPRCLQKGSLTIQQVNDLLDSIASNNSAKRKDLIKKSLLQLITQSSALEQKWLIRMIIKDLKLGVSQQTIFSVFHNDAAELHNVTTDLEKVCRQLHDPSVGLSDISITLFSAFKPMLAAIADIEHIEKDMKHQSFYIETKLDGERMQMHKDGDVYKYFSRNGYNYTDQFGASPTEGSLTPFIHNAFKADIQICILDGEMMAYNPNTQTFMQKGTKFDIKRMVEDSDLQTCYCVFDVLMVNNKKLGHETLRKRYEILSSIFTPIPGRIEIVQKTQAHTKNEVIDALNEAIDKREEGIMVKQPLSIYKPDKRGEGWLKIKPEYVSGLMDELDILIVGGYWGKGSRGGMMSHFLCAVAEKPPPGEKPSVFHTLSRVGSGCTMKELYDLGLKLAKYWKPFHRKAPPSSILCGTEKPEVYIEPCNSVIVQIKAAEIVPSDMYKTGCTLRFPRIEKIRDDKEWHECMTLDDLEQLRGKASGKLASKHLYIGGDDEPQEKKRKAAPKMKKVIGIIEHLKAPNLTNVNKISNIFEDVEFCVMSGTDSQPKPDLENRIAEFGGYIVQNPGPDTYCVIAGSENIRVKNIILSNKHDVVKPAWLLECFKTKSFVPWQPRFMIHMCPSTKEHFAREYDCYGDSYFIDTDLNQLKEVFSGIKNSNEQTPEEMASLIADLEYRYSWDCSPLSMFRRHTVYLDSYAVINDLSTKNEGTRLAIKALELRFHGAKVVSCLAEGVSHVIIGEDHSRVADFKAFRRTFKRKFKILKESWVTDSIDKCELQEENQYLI
inactive: erlotinib 0.107 | [1] 0.014 | [2] -0.04 | [3] 0.028 | [4] 0.002 | [5] 0.024 | [6] -0.003 | [7] 0.009 | [8] -0.057 | IRAK-1-4 Inhibitor I -0.001

LAGE3 (UniProt Q14657)
inactive: erlotinib 0.028 | [2] 0.074 | [3] -0.008 | [4] -0.092 | [5] -0.018 | [6] 0.091 | [7] 0 | [8] 0.022 | IRAK-1-4 Inhibitor I 0.06
active: [1] 0.342

MGAT5 (UniProt Q09328)
inactive: erlotinib 0.037 | [1] 0.03 | [2] 0.087 | [3] 0.044 | [4] 0.078 | [5] -0.003 | [6] 0.132 | [7] -0.03 | [8] 0.066 | IRAK-1-4 Inhibitor I -0.05

MIF (UniProt P14174)
inactive: erlotinib 0.006 | [1] 0.003 | [2] -0.021 | [3] -0.045 | [4] -0.007 | [5] -0.009 | [6] 0.047 | [7] -0.023 | [8] 0.032 | IRAK-1-4 Inhibitor I 0.058

KNL1 (UniProt Q8NG31)
UniProt Q8NG31, sequence (Q8NG31 whole entry, looked up): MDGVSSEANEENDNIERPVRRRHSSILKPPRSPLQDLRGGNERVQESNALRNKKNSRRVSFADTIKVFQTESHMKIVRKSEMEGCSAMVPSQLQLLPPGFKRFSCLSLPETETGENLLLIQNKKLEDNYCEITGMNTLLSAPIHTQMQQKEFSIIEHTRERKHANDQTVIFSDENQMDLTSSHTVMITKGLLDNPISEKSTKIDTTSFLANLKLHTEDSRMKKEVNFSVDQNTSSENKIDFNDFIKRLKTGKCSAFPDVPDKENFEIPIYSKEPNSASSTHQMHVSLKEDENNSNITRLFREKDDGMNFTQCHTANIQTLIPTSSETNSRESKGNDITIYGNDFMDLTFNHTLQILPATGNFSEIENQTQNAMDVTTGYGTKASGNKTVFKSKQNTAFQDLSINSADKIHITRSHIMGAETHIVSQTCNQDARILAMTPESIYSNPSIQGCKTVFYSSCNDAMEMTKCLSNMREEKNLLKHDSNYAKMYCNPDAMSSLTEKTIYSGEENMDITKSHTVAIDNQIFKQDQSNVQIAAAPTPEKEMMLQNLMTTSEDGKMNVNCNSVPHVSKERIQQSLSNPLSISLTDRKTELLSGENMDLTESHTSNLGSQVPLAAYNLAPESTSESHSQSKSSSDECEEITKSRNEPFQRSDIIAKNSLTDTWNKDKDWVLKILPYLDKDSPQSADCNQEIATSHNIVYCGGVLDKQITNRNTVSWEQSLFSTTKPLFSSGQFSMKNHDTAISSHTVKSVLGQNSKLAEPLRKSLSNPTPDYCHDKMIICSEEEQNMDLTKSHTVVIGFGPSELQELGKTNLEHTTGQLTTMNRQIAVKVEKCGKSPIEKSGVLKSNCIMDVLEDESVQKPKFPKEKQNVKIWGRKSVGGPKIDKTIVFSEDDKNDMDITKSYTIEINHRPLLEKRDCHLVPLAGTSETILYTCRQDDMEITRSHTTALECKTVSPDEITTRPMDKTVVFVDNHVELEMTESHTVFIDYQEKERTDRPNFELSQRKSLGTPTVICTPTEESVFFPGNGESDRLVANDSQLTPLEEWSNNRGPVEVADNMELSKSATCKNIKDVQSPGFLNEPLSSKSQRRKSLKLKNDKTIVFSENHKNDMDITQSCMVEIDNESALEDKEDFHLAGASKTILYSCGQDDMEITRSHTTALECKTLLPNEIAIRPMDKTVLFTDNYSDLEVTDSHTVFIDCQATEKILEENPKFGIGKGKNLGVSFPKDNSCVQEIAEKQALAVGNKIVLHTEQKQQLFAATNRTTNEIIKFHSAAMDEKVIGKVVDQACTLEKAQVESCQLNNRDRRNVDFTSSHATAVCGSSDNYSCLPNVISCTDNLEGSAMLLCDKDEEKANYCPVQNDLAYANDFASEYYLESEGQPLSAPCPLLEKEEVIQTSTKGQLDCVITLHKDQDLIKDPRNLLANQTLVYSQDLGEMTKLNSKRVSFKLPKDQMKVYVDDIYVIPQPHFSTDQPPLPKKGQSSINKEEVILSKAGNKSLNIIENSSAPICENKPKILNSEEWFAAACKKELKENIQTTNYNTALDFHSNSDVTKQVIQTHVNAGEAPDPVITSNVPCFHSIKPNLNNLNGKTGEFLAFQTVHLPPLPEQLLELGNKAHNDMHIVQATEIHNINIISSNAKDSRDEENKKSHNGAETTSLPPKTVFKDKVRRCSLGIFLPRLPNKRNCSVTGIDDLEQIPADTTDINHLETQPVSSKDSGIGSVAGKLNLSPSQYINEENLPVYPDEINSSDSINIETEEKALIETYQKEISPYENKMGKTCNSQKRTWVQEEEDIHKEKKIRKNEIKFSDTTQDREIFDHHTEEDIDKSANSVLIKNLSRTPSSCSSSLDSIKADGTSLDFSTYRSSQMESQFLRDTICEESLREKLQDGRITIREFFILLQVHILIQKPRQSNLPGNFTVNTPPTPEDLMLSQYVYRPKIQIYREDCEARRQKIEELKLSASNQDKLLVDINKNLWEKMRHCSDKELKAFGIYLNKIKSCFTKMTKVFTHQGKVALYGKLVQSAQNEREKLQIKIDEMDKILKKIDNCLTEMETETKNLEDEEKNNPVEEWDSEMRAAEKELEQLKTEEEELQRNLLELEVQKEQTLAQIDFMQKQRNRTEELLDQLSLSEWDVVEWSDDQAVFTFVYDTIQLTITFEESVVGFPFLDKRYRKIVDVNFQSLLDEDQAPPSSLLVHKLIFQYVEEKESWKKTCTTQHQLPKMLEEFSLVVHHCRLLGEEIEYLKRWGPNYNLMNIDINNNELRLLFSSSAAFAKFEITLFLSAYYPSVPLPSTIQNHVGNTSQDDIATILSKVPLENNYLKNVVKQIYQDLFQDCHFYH
inactive: erlotinib -0.005 | [1] -0.015 | [2] 0.002 | [3] 0 | [4] -0.017 | [5] 0.019 | [6] -0.015 | [7] 0.006 | [8] -0.007 | IRAK-1-4 Inhibitor I 0.002

MAPK12 (UniProt P53778)
inactive: erlotinib 0 | [1] -0.026 | [2] 0.009 | [3] 0.016 | [4] 0.041 | [5] 0.023 | [6] 0.001 | [7] -0.058 | [8] 0.019 | IRAK-1-4 Inhibitor I -0.048

LYN (UniProt P07948)
inactive: erlotinib 0.054 | [1] -0.047 | [2] 0.026 | [3] -0.011 | [4] -0.07 | [5] -0.022 | [6] 0.025 | [7] 0.07 | [8] -0.042 | IRAK-1-4 Inhibitor I 0.487

MED10 (UniProt Q9BTT4)
inactive: erlotinib 0.049 | [1] -0.077 | [2] 0.044 | [3] 0.028 | [4] -0.149 | [5] -0.015 | [6] 0.029 | [7] 0.102 | [8] 0.101 | IRAK-1-4 Inhibitor I -0.022

MACROD1 (UniProt Q9BQ69)
inactive: erlotinib 0.025 | [1] 0.017 | [2] 0.009 | [3] 0.02 | [4] 0.283 | [5] -0.005 | [6] -0.074 | [7] 0.131 | [8] -0.002 | IRAK-1-4 Inhibitor I 0.081

MAPK9 (UniProt P45984)
inactive: erlotinib -0.001 | [1] 0.017 | [2] -0.018 | [3] -0.015 | [4] 0.014 | [5] 0.068 | [7] 0.061 | [8] -0.032 | IRAK-1-4 Inhibitor I -0.014
active: [6] 0.393

LARP4B (UniProt Q92615)
inactive: erlotinib -0.019 | [1] 0.013 | [2] -0.027 | [3] -0.005 | [4] 0.009 | [5] -0.021 | [6] 0.033 | [7] 0.012 | [8] -0.033 | IRAK-1-4 Inhibitor I -0.025

MBLAC2 (UniProt Q68D91)
inactive: erlotinib -0.052 | [1] -0.042 | [2] 0.01 | [3] -0.055 | [4] 0.012 | [5] 0.018 | [6] 0.065 | [7] 0.026 | [8] -0.007 | IRAK-1-4 Inhibitor I -0.027

MCCC1 (UniProt Q96RQ3)
inactive: erlotinib 0.037 | [1] -0.028 | [2] 0.048 | [3] -0.052 | [4] 0.025 | [5] -0.029 | [6] -0.085 | [7] -0.022 | [8] 0.077 | IRAK-1-4 Inhibitor I -0.008

LUC7L (UniProt Q9NQ29)
inactive: erlotinib -0.024 | [1] 0.021 | [2] -0.097 | [3] 0.015 | [4] -0.067 | [5] -0.023 | [6] 0.01 | [7] -0.02 | [8] -0.004 | IRAK-1-4 Inhibitor I -0.026

MAPK14 (UniProt Q16539)
active: [5] 0.82
inactive: erlotinib 0.044 | [1] 0.038 | [2] -0.1 | [3] -0.05 | [4] -0.012 | [6] 0.081 | [7] -0.076 | [8] 0.015 | IRAK-1-4 Inhibitor I 0.013

KIF22 (UniProt Q14807)
inactive: erlotinib 0.012 | [1] -0.074 | [2] 0.076 | [3] -0.147 | [4] -0.007 | [5] -0.063 | [6] -0.123 | [7] 0.026 | [8] 0.05 | IRAK-1-4 Inhibitor I 0.06

MBTPS1 (UniProt Q14703)
inactive: erlotinib 0.033 | [1] -0.022 | [2] -0.044 | [3] -0.009 | [4] -0.053 | [5] 0.029 | [6] -0.014 | [7] -0.029 | [8] 0.131 | IRAK-1-4 Inhibitor I -0.026
